This is a sample that favours compounds with a hit; in the whole collection about 7.8% have one here.
HEK293 cAMP ctrl: parental HEK293 cAMP activation (counter-screen). parental HEK293 CNG cAMP sensor, membrane potential fluorescence. Potency, µM (top dose mostly 57.1 µM), inactives show top-dose activation, actives largely listed as activators. hit rate 2.5% among 73,000; also: potency is read from the fitted curve at half-maximal effect; % of control where 0% means no effect; nearly all actives have a fitted effect of over 55% in size
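Parental HEK 293 cells stably expressing a cAMP-gated CNG channel were loaded with membrane potential dye containing 100 uM RO 20-1724 for 60 min. Compound added for 30 min; depolarization read as fluorescence intensity at 590 nm.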
15-hLO inh: inhibitors of human 15-lipoxygenase (ALOX15); P16050; purified 15hLO-1, xylenol orange hydroperoxide absorbance; Potency, µM (top dose mostly 57.1 µM), for inactives: at the highest dose activity change, negative = inhibition, most hits filed as inhibitors; hit rate 1.4% among 74,000; AID 887; also: potency is read from the fitted curve at half-maximal effect; % is scaled to controls: 0 for no effect and ±100 for the full control effect; nearly all actives have a fitted effect of over 55% in size
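Hydroperoxide formed from arachidonic acid (50 uM) by purified human 15hLO-1 (40 nM) oxidizes ferrous iron, and the ferric-xylenol orange complex is read at 573 versus 405 nm. Compounds were preincubated 15 min; reaction ran 6 min at room temperature.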
Luciferase inh: firefly luciferase inhibition | Potency, µM (titrated, usually from 57.1 µM), for inactives: at the top dose activity change, negative = inhibition, actives largely listed as inhibitors | hit rate 2.2% among 72,000 | purified firefly luciferase, luminescence, 8 min | AID 411; also: potency is read from the fitted curve at half-maximal effect; % is scaled to controls: 0 for no effect and ±100 for the full control effect; nearly all actives have a fitted effect of over 40% in size
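Here, luciferase activity is measured as luminescence following an 8 min room-temperature reaction at 10 uM ATP, pH 7.2. Every library sample is titrated.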
Tau filament bind: tau filament binding. recombinant tau filaments, thioflavin S fluorescence, 15 h; filaments grown with octadecylsulfate alongside compound. Potency, µM (top dose mostly 57.1 µM), for the others: at the highest dose activity change, negative = inhibition. hit rate 2% among 71,000;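 also: potency is read from the fitted curve at half-maximal effect; % is scaled to controls: 0 for no effect and ±100 for the full control effect; actives lower thioflavin S fluorescence by blocking filaments or displacing dye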
Target sequence (P10636 whole entry, looked up): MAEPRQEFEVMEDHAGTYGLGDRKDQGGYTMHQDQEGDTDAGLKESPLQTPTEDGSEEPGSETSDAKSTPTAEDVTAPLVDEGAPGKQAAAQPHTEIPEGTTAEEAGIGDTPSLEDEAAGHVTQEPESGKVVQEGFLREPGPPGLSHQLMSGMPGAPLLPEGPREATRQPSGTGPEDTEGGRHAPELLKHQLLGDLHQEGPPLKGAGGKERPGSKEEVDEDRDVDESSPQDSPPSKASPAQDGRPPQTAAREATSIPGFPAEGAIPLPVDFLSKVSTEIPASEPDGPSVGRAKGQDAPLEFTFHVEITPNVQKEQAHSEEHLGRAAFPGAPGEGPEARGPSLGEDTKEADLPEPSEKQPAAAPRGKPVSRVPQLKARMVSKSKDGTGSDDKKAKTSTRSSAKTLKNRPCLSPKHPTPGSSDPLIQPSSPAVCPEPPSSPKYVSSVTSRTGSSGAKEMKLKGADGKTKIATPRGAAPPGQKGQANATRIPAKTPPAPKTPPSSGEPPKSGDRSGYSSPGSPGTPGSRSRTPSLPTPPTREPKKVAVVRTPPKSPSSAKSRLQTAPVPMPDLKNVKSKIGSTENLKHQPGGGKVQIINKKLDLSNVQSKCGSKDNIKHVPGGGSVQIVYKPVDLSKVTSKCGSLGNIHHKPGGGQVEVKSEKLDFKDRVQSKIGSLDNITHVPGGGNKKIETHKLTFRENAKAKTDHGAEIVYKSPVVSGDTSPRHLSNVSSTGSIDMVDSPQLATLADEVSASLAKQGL
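ThS-based fibril read: tau 1 uM final, inducer ODS 30 uM final, 37 C for 15 h, ex 450/em 510 nm.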
Bst PK mod: pyruvate kinase (B. stearothermophilus) modulation; purified pyruvate kinase, luminescence ATP production; ribose 5-phosphate activator present at AC10; Potency, µM; hit rate 1.2% among 51,000; AID 361; in the data active = potency below about 11 µM; inconclusive = mostly about 12 µM to 25 µM;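 the screen sought inhibitors and activators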;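 also: potency is read from the fitted curve at half-maximal effect; scaled between full activation by ribose 5 phosphate and full inhibition by luteolin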
TSHR agonist: TSH receptor (human) agonism; HEK293-CNG-TSHR cells (CNG channel as cAMP sensor), membrane potential dye, cAMP; hit rate 0.48% among 73,000; Potency, µM (titrated, usually from 57.1 µM), for inactives: top-dose activation, most hits filed as activators; active = well fitted activation curve with a large enough effect in the main read-out, with a control signal flat, not every such curve was filed as active; inconclusive = small, poorly fitted or top-dose-only effect, or a change in a side signal; inactive = no such curve, though single readings can be large or run the other way; % of control where 0% means no effect;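 also: the control signal comes from parental cells without the receptor; potency is read from the fitted curve at half-maximal effect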
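HEK 293 cells stably expressing TSHR and a cAMP-gated CNG channel; parental CNG-only cells as counterscreen. Cells preloaded 60 min with membrane potential dye plus 100 uM RO 20-1724, then compound 30 min; fluorescence read at 590 nm.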
tau ThS displ: displaces Thioflavin S from human tau filaments; shares compounds with Tau filament bind; recombinant tau filaments, Thioflavin S fluorescence displacement; Potency, µM; hit rate 40% among 60; AID 911; calls by dose curve
aSyn ThS bind: displaces Thioflavin S from alpha-synuclein fibrils; shares compounds with Tau filament bind; hit rate 40% among 60; AID 937; Potency, µM; recombinant alpha-synuclein fibrils, ThS fluorescence displacement; calls by dose curve
Abeta ThS bind: compounds binding human beta amyloid fibrils, displacing Thioflavin S. shares compounds with Tau filament bind. Abeta1-42 fibrillization, thioflavin S fluorescence, overnight 37 C. Potency, µM. hit rate 50% among 60; calls by dose curve
parental cAMP: TSHR-independent cAMP elevation, counter-screen; shares compounds with TSHR agonist; parental HEK293 CNG biosensor, cAMP membrane potential fluorescence; activity change, negative = inhibition, % at 32.9 µM; 150 tested, under 10 active
* marks the source's active call; other numbers are inactive results; i = inactive; ? = inconclusive; . = no result given; [ ] = another dose, or the depositor's remark. Unless noted, calls follow the shape of the dose curve; as a rule, active = well fitted curve in the direction sought with a large enough effect; inconclusive = small, poorly fitted or top-dose-only effect, or another doubt; inactive = no such curve, though single readings can be large; an effect the other way counts as inactive or inconclusive.

SMILES	HEK293 cAMP ctrl	15-hLO inh	Luciferase inh	Tau filament bind	Bst PK mod	TSHR agonist	parental cAMP	others
O=C1[C@H]2O[C@@H]2[C@@H](O)[C@H]2[C@H]1CCn1c(=O)n(Cc3cc4c(cc3Cl)OCO4)c(=O)n12	2%[11.4 µM]	4%[11.4 µM]	1%[11.4 µM]	.	.	0%[11.4 µM]	.
Cc1ccc(S(=O)(=O)N2CCC(C(=O)N3Cc4ccccc4C3)CC2)cc1	7%	4%	3%	2%	?	18%	.
COc1cccc2c1C(=N)c1c(O)c3c(c(O)c1C2=O)C[C@](O)(C(C)=O)C[C@@H]3O[C@H]1C[C@H](N)[C@@H](O)[C@H](C)O1	-9%[11.4 µM]	12%[11.4 µM]	-20%[11.4 µM]	1.3µM*	.	0%[11.4 µM]	.	tau ThS displ=1.8µM*;aSyn ThS bind=2µM*;Abeta ThS bind=0.68µM*
CO[C@]1(NC(=O)Cc2cccs2)C(=O)N2C(C(=O)O)=C(COC(N)=O)CS[C@H]21	4%[25.6 µM]	9%[25.6 µM]	5%[25.5 µM]	-8%[25.6 µM]	.	-13%[25.6 µM]	.
CN(C)c1ccc(C(=C2C=CC(=[N+](C)C)C=C2)c2c(O)c(S(=O)(=O)O)cc3cc(S(=O)(=O)O)ccc23)cc1	4%[11.4 µM]	10%[11.4 µM]	3.2µM*	6%[11.4 µM]	.	-6%[11.4 µM]	.	tau ThS displ=?;aSyn ThS bind=i;Abeta ThS bind=i
CC(C)=NOC[C@@H](O)[C@@H]1O[C@@H]2OC(C)(C)O[C@@H]2[C@H]1O	-2%[11.4 µM]	5%[11.4 µM]	1%[11.4 µM]	.	.	4%[11.4 µM]	.
O=S(=O)(O)[C@@H](CO)c1ccccc1 (tested in a mixture with another compound)	2%[11.4 µM]	12%[11.4 µM]	0%[11.4 µM]	-6%[11.4 µM]	.	1%[11.4 µM]	.
CCCCOc1ccc(C(=O)Nc2ccc(N3CCN(C)CC3)cc2)cc1	-31%	7%	0%	1µM*	>57	?	.	tau ThS displ=?;aSyn ThS bind=i;Abeta ThS bind=i
c1ccc(C[C@@H](Nc2cccnc2)c2ccccc2)cc1	5%[11.4 µM]	-8%[11.4 µM]	4%[11.4 µM]	-14%[11.4 µM]	.	13%[11.4 µM]	.
COc1cccc(CN2C(=O)CN(C3CCCCC3)C(=O)C2c2ccc(F)cc2)c1 (stereo not drawn)	15%	2%	0%	-14%	>57	13µM*	-5
O=C(Nc1ccc(N2CCOCC2)cc1)C1CC1	3%	-2%	-3%	-11%	>57	-2%	5[25.6 µM]
Cc1ccc(C)c(N(C(=O)Cn2nnc(-c3cccs3)n2)C(C(=O)NC2CC2)c2ccc(C)o2)c1 (stereo not drawn)	28%	-4%	5%	55%	>57	7.9µM*	?
Cc1cc(-c2ccc(N=Nc3ccc4c(S(=O)(=O)O)cc(S(=O)(=O)O)c(N)c4c3O)c(C)c2)ccc1N=Nc1ccc2c(S(=O)(=O)O)cc(S(=O)(=O)O)c(N)c2c1O	-19%	?	32µM*	3.2µM*	.	-30%	.	tau ThS displ=0.19µM*;aSyn ThS bind=0.77µM*;Abeta ThS bind=0.92µM*
CC(=O)NCCNc1nc(-c2cccc(NS(C)(=O)=O)c2)nc2ccccc12	-5%	-4%	2%[2.29 µM]	-1%	.	17%	.
CCOC(=O)c1c(N)n(CCOC(=O)c2cccs2)c2nc3ccccc3nc12	0%	?	-4%	0%	>57	18%	-3[25.6 µM]
O=S(=O)(c1ccccc1)N1CCN(C2CCN(Cc3ccccc3)CC2)CC1	23%	-10%	-2%	22%	.	8%	1[25.6 µM]
Cc1nn(-c2ccccc2)c(N2CCCC2)c1/C=N/n1cnc2scc(-c3ccccc3)c2c1=O	25%	-10%	5%	5%	>57	3.2µM*	17
O=c1c(-c2ccccc2)nc2cnc(Oc3ccccc3)nc2n1C1CC1	?	-1%	0%[11.4 µM]	-22%	.	?	.
COc1ccccc1-c1cncnc1Nc1ccc(F)cc1	-13%	-15%	1%[2.29 µM]	-1%	.	22%	.
COc1ccc(N(C)S(=O)(=O)c2cccc(C(=O)NC3=NCCS3)c2)cc1	14%	-7%	3%	-3%	>57	25µM*	6
Nc1c(N=Nc2ccc(-c3ccc(N=Nc4cc(S(=O)(=O)O)c5ccccc5c4N)cc3)cc2)cc(S(=O)(=O)O)c2ccccc12	.	.	.	.	.	.	.	tau ThS displ=0.29µM*;aSyn ThS bind=0.42µM*;Abeta ThS bind=2.4µM*
Oc1c(CN2CCOCC2)cc(COCc2ccccc2)c2cccnc12	11%	23%	-1%	-48%	>57	-2%	.	tau ThS displ=i;aSyn ThS bind=?;Abeta ThS bind=i
O=C(c1cccc(F)c1)N1CCC2(CCCN(c3ccncc3)C2)CC1	?	0%	1%[11.4 µM]	7%	.	?	.
O=C(CSc1ccc2nnc(-c3ccc(Cl)cc3)n2n1)N1CCN(c2ccccc2)CC1	6%	0%	3%	-7%	.	1%	.
c1ccc(-c2nc3ccccc3c3nncn23)cc1	23%	9%	0%	88%	.	3%	.
SMILES	HEK293 cAMP ctrl	15-hLO inh	Luciferase inh	Tau filament bind	Bst PK mod	TSHR agonist	parental cAMP	others
C[C@@H]1CNCCN1S(=O)(=O)c1cccc2cnccc12	-1%	?	-4%	?	.	4%	.
CCCCC(c1nnnn1C1CCCC1)N1CCN(C2CCCC2)CC1 (stereo not drawn)	?	9%	3%	-20%	>57	?	.
O=c1c2ccccc2ncn1-c1ccc2c(c1)OCCO2	7%	-3%	.	.	.	6%	6[25.6 µM]
CN(C)Cc1c[nH]c2nc[nH]c(=O)c12	-3%[11.4 µM]	5%[11.4 µM]	1%[11.4 µM]	5%[11.4 µM]	.	4%[11.4 µM]	.
O=S(=O)(O)[C@@H](c1ccccc1)[C@@H](O)c1ccccc1	-3%[11.4 µM]	-3%[11.4 µM]	1%[11.4 µM]	4%[11.4 µM]	.	0%[11.4 µM]	.
COc1ccc(-n2ncc3c(NCc4ccco4)ncnc32)cc1	5%[11.4 µM]	-17%	.	.	.	3%	.
CCOC(=O)c1c(NC(=O)CC)sc(C(C)=O)c1C	16%	3%	-1%	4%	>57	7%	.
CC(=O)OCCNc1cc(N2CCN(C)CC2)c2noc3c2c1C(=O)c1ccccc1-3	-15%	-12%	-19%	3.2µM*	.	-35%	.	tau ThS displ=3µM*;aSyn ThS bind=2.7µM*;Abeta ThS bind=1.3µM*
OC[C@@H]1O[C@@H](n2cnc3c(N[C@@H]4C[C@@H]5CC[C@H]4C5)ncnc32)[C@@H](O)[C@H]1O	18%	12%	-2%	-8%	.	-6%	.
Cc1nc2ccc(Br)cn2c(=O)c1Cl	-2%	7%	-1%	0%	.	7%	-3[25.6 µM]
O=C(O)c1ccccc1NS(=O)(=O)c1ccccc1F	12%	-10%	.	.	.	2%	.
Cc1ccccc1N1CCN(c2ncnc3c2cnn3Cc2ccc(Cl)cc2)CC1	18%	-24%	0%	20%	>57	.	?

Source: PubChem BioAssay
